{
  "source": "PubChem BioAssay",
  "data": [
    {"test": "Her2 expression decrease, cell viability multiplex – SKBR3 breast tumor cells, AlphaScreen, ATP viability, primary screen (AID 461);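 note: percent of carrier control wells set as 100% viability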", "conditions": "SKBR3 Her2 protein level, 18-24 h, measured here: SKBR3 viability, ATP luminescence, at 10 µM", "units": {"viability": "%"}, "values": [
      {"smiles": "CC(C)(C)C(O)C(Oc1ccc(Cl)cc1)n1cncn1", "note": "(stereo not given)", "viability": 86.5},
      {"smiles": "COc1cc(/C=N/n2cnnc2)ccc1OC(=O)N(C)C", "viability": 97},
      {"smiles": "Nc1ccnn1C1CCNCC1", "viability": 88.5},
      {"smiles": "COC(=O)c1c(C)n(Cc2ccc3c(c2)OCO3)c2ccc(O)cc12", "viability": 116},
      {"smiles": "O=C(c1ccc(CS(=O)(=O)c2ccccc2)o1)N1CCC2(CC1)OCCO2", "viability": 90},
      {"smiles": "COc1cc(C2NCc3ccccc3-n3cccc32)ccc1O", "note": "(stereo not given)", "viability": 104},
      {"smiles": "COc1ccc(CN2CCN(C(=O)Cc3ccccc3)CC2)c(OC)c1", "viability": 93},
      {"smiles": "CC(C)OC(=O)c1c(N)n(CC2CCCO2)c2nc3ccccc3nc12", "note": "(stereo not given)", "viability": 86.5},
      {"smiles": "O=C(c1sc2ccccc2c1Cl)N1CCC2(CC1)OCCO2", "viability": 90.5},
      {"smiles": "CSc1ccc(C(=O)C(C)(C)N2CCOCC2)cc1", "viability": 106},
      {"smiles": "CCCCCCC(N)CC(=O)O", "note": "(stereo not given)", "viability": 106},
      {"smiles": "CC(C)(C)OC(=O)c1c(N)n(Cc2ccco2)c2nc3ccccc3nc12", "viability": 98.5},
      {"smiles": "c1cncc(CNC2=NCCCCC2)c1", "viability": 80.5},
      {"smiles": "COc1ccccc1-n1c(O)c(C=NCc2ccc3c(c2)OCO3)c(=O)[nH]c1=O", "viability": 93.5},
      {"smiles": "O=C(CCCOc1ccc(Cl)cc1Cl)N1CCC2(CC1)OCCO2", "viability": 106},
      {"smiles": "Cc1oc2ccc(OC(=O)N(C)C)cc2c1C(=O)OC(C)C", "viability": 96},
      {"smiles": "Oc1ccc(C2NCc3ccccc3-n3cccc32)cc1Cl", "note": "(stereo not given)", "viability": 98.5},
      {"smiles": "O=c1[nH]c(=O)n(-c2ccc(F)cc2)c(O)c1C=Nc1ccccc1N1CCCC1", "viability": 97.5},
      {"smiles": "CCOC(=O)C1CCCCC12C(C#N)=C(N)Oc1n[nH]c(C)c12", "note": "(stereo not given)", "viability": 91.5},
      {"smiles": "COCCOC(=O)C1=C(N)Oc2c(c(=O)oc3ccccc23)C1c1ccncc1", "note": "(stereo not given)", "viability": 122},
      {"smiles": "CCN1CCN(c2ncnc3ccc(Br)cc23)CC1", "viability": 100},
      {"smiles": "CCOP(=S)(OCC)c1ccc(N(C)C)cc1", "viability": 92.5},
      {"smiles": "NC(=O)CSP(=O)(c1ccccc1)c1ccccc1", "viability": 94},
      {"smiles": "Nc1ccc(C2(c3ccc(N)cc3)CN3CCC2CC3)cc1", "viability": 120},
      {"smiles": "CN(C)c1cc(N)c2c(n1)CCC2", "note": "(tested in a mixture with another compound)", "viability": 113},
      {"smiles": "CCOc1ccc(-n2c(O)c(C=NCCN3CCNCC3)c(=O)[nH]c2=O)cc1", "viability": 102},
      {"smiles": "CC(=NCCCO)c1c(O)n(Cc2ccccc2)c(=O)[nH]c1=O", "viability": 95},
      {"smiles": "Cc1cc(N2C(=O)C3CCCN3C2c2cccc(Cl)c2)no1", "note": "(stereo not given)", "viability": 95},
      {"smiles": "COc1ccc(S(=O)(=O)NC(CC(=O)N2CCC3(CC2)OCCO3)c2ccco2)cc1", "note": "(stereo not given)", "viability": 134},
      {"smiles": "COc1ccccc1N1CCN(Cc2c(F)cccc2F)CC1", "viability": 89},
      {"smiles": "CSc1ccc(CNC2CN3CCC2CC3)cc1", "note": "(stereo not given)", "viability": 89.5},
      {"smiles": "Cc1ccc(C)c(NC2=NCCCS2)c1", "viability": 108},
      {"smiles": "CC1=C(C(=O)OC(C)C)[C@]2(C(=O)N(CC(N)=O)c3ccccc32)C(C#N)=C(N)O1", "viability": 92},
      {"smiles": "CCCCn1c(O)c(C(C)=NCCc2ccccc2)c(=O)[nH]c1=O", "viability": 88.5},
      {"smiles": "O=C1C2CCCN2C(c2ccc(Cl)c(Cl)c2)N1c1ccccn1", "note": "(stereo not given)", "viability": 128},
      {"smiles": "COC(=O)CC1(Cc2ccccc2)C(=O)NC(=O)NC1=O", "viability": 92.5},
      {"smiles": "Cc1ccc(S(=O)(=O)Cc2ccc(C(=O)N3CCC4(CC3)OCCO4)o2)cc1", "viability": 75},
      {"smiles": "O=C1CC(N2CCC(n3c(=O)[nH]c4ccccc43)CC2)C(=O)N1c1ccc(F)cc1", "note": "(stereo not given)", "viability": 93.5},
      {"smiles": "CCOc1cc2[nH]c(=S)n(CCCC(=O)N3CCC4(CC3)OCCO4)c(=O)c2cc1OCC", "viability": 88.5},
      {"smiles": "CC(=NCc1ccc2c(c1)OCO2)c1c(O)n(C)c(=O)n(C)c1=O", "viability": 94}
    ]}
  ]
}
